Pf growth 96h: P. falciparum growth inhibition at 96 hours; P. falciparum luciferase reporter growth, 96 h; Potency, µM (doses to about 28.7 µM), inactives show top-dose activity change, negative = inhibition, usual class: inhibitors; 320,000 tested, 6.9% active; AID 504834; further: potency means the concentration at half of the fitted maximal effect; on the % scale 0 is the no-effect control and ±100 the full control effect
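Infected RBCs, 2% Hct / 0.05% parasitemia final; luciferase-reporter P. falciparum; cpd 96 h, 37 C, 5% CO2; luciferase detection reagent; luminescence.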
LASV entry inh: inhibitors of Lassa virus binding or cell entry; Lassa virus pseudotype entry inhibition, cell reporter; Potency, µM (highest dose often 37.9 µM), for the others: at the top dose activity change, negative = inhibition, hits mostly inhibitors; 300,000 tested, 1.2% active; AID 540256; calls by dose curve; tested in HEK293 cells; further: potency means the concentration at half of the fitted maximal effect; on the % scale 0 is the no-effect control and ±100 the full control effect; nearly all actives have a fitted effect of over 50% in size
Pf growth 48h: inhibits P. falciparum growth in the first generation, 48 h; 310,000 tested, 5.9% active; P. falciparum luciferase growth in erythrocytes, 48 h; Potency, µM (doses to about 28.7 µM), inactives show at the top dose activity change, negative = inhibition, most hits filed as inhibitors; further: potency means the concentration at half of the fitted maximal effect; on the % scale 0 is the no-effect control and ±100 the full control effect
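In quantitative HTS format, infected erythrocytes bearing luciferase-reporter parasites were treated for a single generation at 37 C. Luminescence after adding detection reagent served as the growth measure.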
Shiga toxin inh: inhibitors of Shiga toxin in Vero cells; Vero cells, Shiga toxin protein synthesis inhibition reporter; inhibition, % at 38.7 µM; 290,000 tested, 9.2% active; in the data active means inhibition mostly above about 28%, no sharp cut-off; inactive means mostly below about 43%; further: 0% is about no effect
CHX counter: affects cycloheximide protein synthesis inhibition readout, counter-screen; cell reporter, cycloheximide protein synthesis inhibition counterscreen; max response, %; 300,000 tested, 12% active; AID 2314; in the data active means max response mostly above about 13%, no sharp cut-off; inactive means mostly below about 14%; further: read at 38.3 µM for the half of the compounds with a filed dose; 0% is about no effect
MARV entry inh: Marburg virus entry inhibition; AID 540276; Marburg virus pseudotyped entry inhibition, cell reporter; 300,000 tested, 1.8% active; Potency, µM (top dose mostly 37.8 µM), without a hit: at the highest dose activity change, negative = inhibition, actives largely listed as inhibitors; calls by dose curve; tested in HEK293 cells; further: potency means the concentration at half of the fitted maximal effect; on the % scale 0 is the no-effect control and ±100 the full control effect
* = called active by the depositor; ? = inconclusive; . = not tested or not shown; + = active, no number; [ ] = remark or other dose. Only some compounds are listed: those with a hit (about 19% of all), similar ones and a draw of the others. Unless noted, the call rests on the fitted dose curve; in most records, active means well fitted inhibition curve with a large enough effect; inconclusive means small, poorly fitted or top-dose-only effect, or another doubt; inactive means no such curve, though single readings can be large or run the other way.

SMILES	Pf growth 96h	LASV entry inh	Pf growth 48h	Shiga toxin inh	CHX counter	MARV entry inh
O=C(Nc1cccc2c1CCCC2)c1cccc(F)c1	65.8%	-4.5%	-5.0%	-5.0	-3.0	-4.6%
COCCn1nnnc1C(c1ccc(OC)c(OC)c1)N1CCN(C(=O)c2ccco2)CC1 (stereo unspecified)	-8.9%	.	8.0%	-6.9	-4.3	0.4%[46.1 µM]
O=C(Nc1cccc2ccccc12)C1CCN(C(=O)Cc2ccccc2)CC1	?	5.6%	-20.0%	-2.1	-0.6	13.1%
O=C(C1CC(c2ccc(F)cc2)=NO1)N1CCCCC1 (stereo unspecified)	?	?	135.2%	60.6*	25.9*	-2.4%
Cc1noc(C)c1COC(=O)CCCc1c[nH]c2ccccc12	?	?	11.7µM*	-5.7	-2.6	-5.6%[46.1 µM]
Cc1nc(SCC(=O)N2CCCCCC2)[nH]c(=O)c1C	21.2%	?	10.6%	.	.	-13.0%
CC(O)CN=c1cc(-c2ccccc2)oc2ccc(Cl)cc12 (stereo unspecified)	?	-0.8%	?	76.9*	54.9*	?
COc1ccc2nc(NC(=O)c3ccc(NC(=O)C4CCCO4)cc3)sc2c1 (stereo unspecified)	14.0%	13.8%[46.1 µM]	?	16.5	18.6*	?
Cc1ccc(C)c(S(=O)(=O)ON2C(=O)c3ccccc3C2=O)c1	?	16.4%[46.1 µM]	11.4%	-7.9	0.1	?
Cc1ccc(OCc2nnc(SCC(=O)O)n2N)cc1	-2.5%	13.9%	51.2%	23.6	-1.1	25.3%
COc1ccc(CC(=O)O/N=C(\N)c2ccccc2)cc1OC	15.2%	-0.5%[46.1 µM]	.	42.3*	37.6*	?
O=C1N/C(=C/c2ccc(N3CCOCC3)o2)C(=O)N1c1ccccc1	-2.8%	?	14.5%	13.9	20.2*	?
COc1cc(OC)c(NC(=O)CS(=O)(=O)Cc2nc(-c3ccc(C)cc3)oc2C)cc1Cl	8.28µM*	.	.	46.0	2.8	-0.3%
COc1ccc(-c2c(C)c3ccc(O)c(CN4CCN(CCO)CC4)c3oc2=O)cc1OC	.	-16.0%[46.1 µM]	.	.	.	.
COc1cc(-c2nnc(-c3ccccc3)o2)cc(OC)c1OC	?	?	?	10.8	5.8	?
CSc1ccc(CNC(=O)Cc2csc3ccccc23)cc1	.	25.1%[46.1 µM]	.	.	.	3.7%[46.1 µM]
COc1ccc(/C=C2\Sc3ccc(C(=O)N4CCCC4)cc3N(C)C2=O)cc1OC	?	?	2.33µM*	-5.3	7.5	?
C=CCn1c(CCCOc2ccc(Cl)cc2Cl)n[nH]c1=S	?	4.8%	0.8%	53.9*	19.3*	-18.8%
CN(Cc1c(F)cccc1Cl)C(=O)CNC(=O)c1sc2ccccc2c1Cl	-2.4%	-25.4%	-6.6%	.	.	?
COc1ccc(OCCCC(=O)Nc2ccc3c(c2)OCCO3)cc1	-1.5%	2.5%	-11.9%	+	11.2	17.1%
CCOc1ccc(N(CC(=O)NC2CCCC(C)C2C)S(=O)(=O)c2c(C)noc2C)cc1 (stereo unspecified)	?	-11.7%	-0.5%	-9.5	-5.1	-13.6%
CSC1=C(C#N)C2(CCCC2)C(C#N)=C(N)N1	-3.9%	.	?	-16.4	-3.7	.
Cc1c(C(=O)N2CCC(N3CCSCC3)CC2)oc2c(F)cccc12	?	.	-4.8%	33.1	23.0*	.
COc1ccc(N/C(C)=C/C(=S)Nc2ccccc2)cc1	40.8%	?	44.6%	42.6*	32.1*	?
COC(=O)CN1C(=S)N(c2ccc(OC)cc2)C(=O)/C1=C/c1ccc(N2CCOCC2)cc1	-1.4%	.	?	16.4	0.5	.
Clc1ccc2[nH]c3c(c2c1)CNCC3	?	8.6%	4.4%[0.00184 µM]	-6.3	-5.7	?
CCC(CC)C(=O)N1N=C(c2ccc(NS(C)(=O)=O)cc2)CC1c1ccc(C)cc1 (stereo unspecified)	5.22µM*	.	?	10.0	6.8	.
c1ccc(-c2nc(NC3CCCC3)c3ccccc3n2)cc1	10.4µM*	-25.2%	?	43.5	4.3	?
COC(=O)Cn1c(-c2ccc(OC)cc2)c(-c2ccc(OC)cc2)nnc1=O	0.8%	.	14.3%	.	-3.8	.
Cc1ccc(OCC(=O)Nc2sc3c(c2C#N)CCC3)cc1	58.5%	-1.1%	116.7%	122.0*	53.0*	6.9%

Screens as filed in PubChem.
